mcGAS lum = blocks mouse cGAS activity | Q8C6L5 | recombinant cGAS, Kinase-Glo ATP depletion luminescence | inhibition, % at 12.5 µM | actives 0.15% (n = 160,000) | AID 1259399;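 also: 0% = negative control wells and 100% = reference inhibitor with no enzyme activity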
hcGAS lum = blocks human cGAS activity; AID 1259398; Q8N884; inhibition, % at 12.5 µM; recombinant h-cGAS, ATP depletion, Kinase-Glo luminescence; actives 0.081% (n = 290,000);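 also: 0% = vehicle reaction and 100% = reaction without DNA for no activity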
NPYLR7 agonist = mosquito NPYLR7 agonism; activation, % at 10 µM; HEK293T NPYLR7/Galpha15, GCaMP6s calcium fluorescence; actives 0.15% (n = 270,000); in the data active = activation above about 40%;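 also: 0% = vehicle and 100% = reference agonist at the receptor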
* hit, by the source's call; . = not tested or not shown; ! = not active in a repeat. Hits are enriched below; roughly 0.3% of the tested compounds scored in any of these assays. Rule as the data show it, unless noted: active = inhibition above about 40%; inactive = the rest.

SMILES	mcGAS lum	hcGAS lum	NPYLR7 agonist
COc1cc2[nH]c(=O)c(CN3CCCC3)cc2c(OC)c1OC	-15	-7	4
Cc1c2ccccc2[nH]c2c1oc1cc(=O)ccc12	.	-6	13
Cc1ccc(N=Cc2nc(-c3ccccc3Br)oc2O)cc1	.	-5	-3
COc1ccccc1N=P12CN3CN(CN(C3)C1)C2	.	-2	-4
N#CCSc1sc2c(O)cc(=O)[nH]c2c1C#N	60*	2	2
CN(Cc1ccc2nonc2c1)Cc1nc(-c2cccs2)no1	.	-8	15
Cc1cc(C(=O)NCCc2ccccc2)nc2cc(-c3ccccc3)nn12	-6	-4	18
O=C(CNCc1ccccc1)N1CC(=O)N(c2cccc(Cl)c2)C1	2	4	46*
CN(Cc1ccccc1)c1nc(CCN)nc2ccccc12	-8	47*	-2
CN1CCc2c(sc(NC(=O)Cc3ccccc3)c2-c2nc3ccccc3s2)C1	-4	0	45*
CCOc1cc(C=C2N=C(c3ccc(Cl)cc3)OC2=O)ccc1OCC(=O)N(C)C	-8	-8	18
O=C1/C(=C/c2cccc(F)c2)Oc2c1ccc(O)c2CN1CCN(CCO)CC1	2	9	57*
Cc1cc(C)cc(-c2nc3cc(C)ccn3c2NC(=O)CCl)c1	42*	-6	-10
O=C1NC2(CCN(Cc3ccccc3[N+](=O)[O-])CC2)Nc2ccccc21	3	3	5
NC(=O)n1c(O)c(C(=O)c2cccs2)c2cc(Cl)ccc21	.	67*	-3
CCOC(=O)N1CCN(/C=C(\C#N)c2nc3ccccc3s2)CC1	-1	1	-9
CN(Cc1cc(C(C)(C)C)n[nH]1)c1nc(CCN)nc2ccccc12	.	-6	.
Cc1ccsc1CN(C)C(=O)CC(c1ccccc1)c1ccc2c(c1)OCO2 (stereo not drawn)	.	-2	0
CC(C)C1CN(C(=O)Nc2cnn(CC(F)F)c2)CCS1 (stereo not drawn)	.	1	-25
O=C(O)CCn1c(O)c(C=C2C=Nc3ccccc32)sc1=S	-1	4	46*
COc1cccc(CN2CCNC(=O)C2CC(=O)NCCc2cccc(Cl)c2)c1OC (stereo not drawn)	.	2	-1
Nc1ccc2c3c(cccc13)C(=O)N(c1ccccc1)C2=O	.	-1	76*
COc1ccccc1CCC(=O)NC1C2CC3CC(C2)CC1C3 (stereo not drawn)	.	-10	15
O=C(OC(c1cncc(F)c1)C1CCCCC1)C1COCCO1 (stereo not drawn)	.	-8	-8
O=[N+]([O-])c1cc(S(=O)(=O)NCc2ccc3c(c2)OCO3)ccc1Cl	-9	-5	-2
SMILES	mcGAS lum	hcGAS lum	NPYLR7 agonist
CN1CCc2c(sc(NC(=O)CN3C(=O)c4ccccc4C3=O)c2-c2nc3ccccc3s2)C1	-6	0	2
CCC(=O)Nc1sc2c(c1-c1nc3ccccc3s1)CCN(CC)C2	100*	73*	28
Cc1cc(O)c(CN2CCN(CCO)CC2)c2c1C(=O)/C(=C/c1ccccc1)O2	-6	-5	16
OC[C@H]1O[C@@H](n2cnc3c(NCc4ccco4)ncnc32)[C@H](O)[C@@H]1O	-4	-2	7
CC1=NC2=C(C(=O)CC(c3ccccc3)C2)C(c2ccc(F)cc2)C1C(=O)OC1CCCCC1 (stereo not drawn)	-4	-3	6
CCOC(=O)C1=C(C)C2(Br)C3C(=O)N(Cc4ccccc4)C(=O)C3C1(C)C1C(=O)N(Cc3ccccc3)C(=O)C12 (stereo not drawn)	.	-2	-3
CCN(CC)CCNc1nc2c(F)cccc2s1	.	-10	4
O=c1nc2sc3[nH]c(=O)sc3cc-2s1	46*	6	244*
CCOc1cc(/C=C2/Oc3cc(O)ccc3C2=O)cc(Cl)c1OCC(=O)N(C)C	.	-5	150*
Cn1nc(-c2ccc(Cl)cc2)cc1NC(=O)c1c(O)c2ccccc2[nH]c1=O	-5	-3	2
COc1ccc(C)cc1S(=O)(=O)N1CCC2(CCCO2)CC1	.	-7	15
Cc1nc(NCC2=CCCCC2)c2cnn(C)c2n1	-3	1	7
COc1ccc(-c2cc3c(cn2)nc(NCc2ccccc2)n3C)c(C)c1	-5	-2	-2
CCCCCCn1c(N2CCCCC2)nc2c1c(=O)n(C)c(=O)n2C	.	-13	15
COc1cc(C=C(C#N)C(=O)OC(C)C)cc(Cl)c1O	.	-4	83*
COc1cc(-c2ccccc2)c2ccccc2n1	.	-8	0
O=C(CNC(=O)c1ccc(F)c(F)c1)Nc1ccnc2ccnn12	.	-5	10
